Among the data in PubChem BioAssay (EPA / NIEHS) are outcome and AC50 values, retold here.

The source made the active and inactive calls. The calls were made as follows: active = hit-call score of the fitted dose curve at least 0.9, where 1 is the maximum; inactive = score below 0.9.

What all share (conditions): mRNA level, 48 h; actives raise or lower the signal
Read-out in assay [1]: NAD(P)H dehydrogenase [quinone] 1 (NQO1), NQO1 (gene 1728)
The assay is described as follows: LTEA_HepaRG_NQO1: Life Technologies and Expression Analysis (LTEA) Assay for NAD(P)H dehydrogenase [quinone] 1 (NQO1) using HepaRG (AID 2283526). The essentials:
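Human HepaRG hepatic cells received chemicals for 48 h in serum-free induction medium with 0.5% DMSO, up to 100 uM. Expression was assessed by TaqMan qRT-PCR against housekeeping controls and fitted bidirectionally against DMSO.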

Read-out in assay [2]: Nuclear factor erythroid 2-related factor 2 (Homo sapiens) (UniProt Q16236)
Nature of the assay: LTEA_HepaRG_NFE2L2: Life Technologies and Expression Analysis (LTEA) Assay for Nuclear factor erythroid 2-related factor 2 (NFE2L2) Transcription Factor using HepaRG (AID 2283527). The gist of the method: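 Transcript level of NFE2L2 is the read-out, measured by microfluidic TaqMan qRT-PCR and normalized to three housekeeping genes. Human HepaRG cultures received test chemical for 48 h at up to 100 uM in half-log steps. Gain or loss of signal is fitted relative to 0.5% DMSO.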

Read-out in assay [3]: succinate dehydrogenase complex iron sulfur subunit B (SDHB), SDHB (gene 6390)
The assay is described as follows: LTEA_HepaRG_SDHB: Life Technologies and Expression Analysis (LTEA) Assay for succinate dehydrogenase complex iron sulfur subunit B (SDHB) using HepaRG (AID 2283528). The essentials: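 SDHB transcript level read by TaqMan qRT-PCR, housekeeping-normalised (ACTB, GAPDH, POLR2A), after 48 h chemical treatment of plated HepaRG cells; eight concentrations top 100 uM, half-log steps, 0.5% DMSO, duplicates; fitted both directions against DMSO.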

Read-out in assay [4]: Signal transducer and activator of transcription 3 (Homo sapiens) (UniProt P40763)
The assay is described as follows: LTEA_HepaRG_STAT3: Life Technologies and Expression Analysis (LTEA) Assay for Signal transducer and activator of transcription (STAT3) using HepaRG (AID 2283529). The essentials:
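Read-out is STAT3 mRNA level by qRT-PCR, normalized to three housekeeping genes, in human HepaRG liver cells treated for 48 h. Concentrations ran from 100 uM downward in half-log steps; curves were fitted for gain or loss relative to 0.5% DMSO.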

Read-out in assay [5]: solute carrier (SLCO1B1), SLCO1B1 (gene 10599)
The assay is described as follows: LTEA_HepaRG_SLCO1B1: Life Technologies and Expression Analysis (LTEA) Assay for solute carrier (SLCO1B1) using HepaRG (AID 2283530). The essentials:
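Differentiated human HepaRG cells, plated 48 h, switched to serum-free induction medium and exposed in duplicate for 48 h to 8 half-log concentrations (top 100 uM) in 0.5% DMSO. SLCO1B1 mRNA by TaqMan qRT-PCR, normalized to ACTB/GAPDH/POLR2A.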

Read-out in assay [6]: sulfotransferase 2A1 (SULT2A1), SULT2A1 (gene 6822)
Nature of the assay: LTEA_HepaRG_SULT2A1: Life Technologies and Expression Analysis (LTEA) Assay for sulfotransferase 2A1 (SULT2A1) using HepaRG (AID 2283531). The essentials: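 Differentiated human HepaRG cells in serum-free induction medium were exposed for 48 h to eight half-log concentrations (top 100 uM, 0.5% DMSO). SULT2A1 mRNA was measured by qRT-PCR, normalized to ACTB, GAPDH and POLR2A, and fitted bidirectionally against DMSO.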

Read-out in assay [7]: Transforming Growth Factor (TGFA), TGFA (gene 7039)
Nature of the assay: LTEA_HepaRG_TGFA: Life Technologies and Expression Analysis (LTEA) Assay for Transforming Growth Factor (TGFA) using HepaRG (AID 2283532). The essentials:
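HepaRG (human liver line), 48 h exposure, 8 conc. half-log down from 100 uM, 0.5% DMSO vehicle, duplicates; serum-free induction medium. TGFA mRNA by TaqMan qRT-PCR, ACTB/GAPDH/POLR2A normalization; gain/loss fit vs DMSO.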

Read-out in assay [8]: Transforming Growth Factor (TGFB1), TGFB1 (gene 7040)
Nature of the assay: LTEA_HepaRG_TGFB1: Life Technologies and Expression Analysis (LTEA) Assay for Transforming Growth Factor (TGFB1) Transporter using HepaRG (AID 2283533). The essentials:
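Differentiated human HepaRG cells in serum-free induction medium were exposed in duplicate for 48 h to eight concentrations (top 100 uM, half-log steps, 0.5% DMSO). TGFB1 mRNA was quantified by qRT-PCR, normalized to ACTB, GAPDH, POLR2A, and fitted bidirectionally against DMSO.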

Read-out in a further assay: TIMP1, TIMP1 (gene 7076)
The assay is described as follows: LTEA_HepaRG_TIMP1: Life Technologies and Expression Analysis (LTEA) Assay for TIMP1 using HepaRG (AID 2283534).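 As to outcome: TaqMan qRT-PCR signal normalized to ACTB GAPDH and POLR2A housekeeping genes.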 The gist of the method: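 Differentiated human HepaRG cells in serum-free induction medium were exposed 48 h to chemicals (8 half-log concentrations, top 100 uM, 0.5% DMSO). TIMP1 mRNA was quantified by TaqMan qRT-PCR, normalized to ACTB/GAPDH/POLR2A; bidirectional fit versus DMSO.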

Read-out in assay [9]: Tumor necrosis factor receptor 1 (TNFRSF1A), TNFRSF1A (gene 7132)
Nature of the assay: LTEA_HepaRG_TNFRSF1A: Life Technologies and Expression Analysis (LTEA) Assay for Tumor necrosis factor receptor 1 (TNFRSF1A) using HepaRG (AID 2283535). The essentials: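 Differentiated human HepaRG cells were exposed in duplicate for 48 h in serum-free induction medium to eight concentrations (top 100 uM, half-log steps, 0.5% DMSO). TNFRSF1A mRNA was quantified by qRT-PCR, normalized to ACTB, GAPDH and POLR2A, then fitted bidirectionally against DMSO.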

Signal transducer and activator of transcription 3 (Homo sapiens), sequence (P40763 whole entry, looked up): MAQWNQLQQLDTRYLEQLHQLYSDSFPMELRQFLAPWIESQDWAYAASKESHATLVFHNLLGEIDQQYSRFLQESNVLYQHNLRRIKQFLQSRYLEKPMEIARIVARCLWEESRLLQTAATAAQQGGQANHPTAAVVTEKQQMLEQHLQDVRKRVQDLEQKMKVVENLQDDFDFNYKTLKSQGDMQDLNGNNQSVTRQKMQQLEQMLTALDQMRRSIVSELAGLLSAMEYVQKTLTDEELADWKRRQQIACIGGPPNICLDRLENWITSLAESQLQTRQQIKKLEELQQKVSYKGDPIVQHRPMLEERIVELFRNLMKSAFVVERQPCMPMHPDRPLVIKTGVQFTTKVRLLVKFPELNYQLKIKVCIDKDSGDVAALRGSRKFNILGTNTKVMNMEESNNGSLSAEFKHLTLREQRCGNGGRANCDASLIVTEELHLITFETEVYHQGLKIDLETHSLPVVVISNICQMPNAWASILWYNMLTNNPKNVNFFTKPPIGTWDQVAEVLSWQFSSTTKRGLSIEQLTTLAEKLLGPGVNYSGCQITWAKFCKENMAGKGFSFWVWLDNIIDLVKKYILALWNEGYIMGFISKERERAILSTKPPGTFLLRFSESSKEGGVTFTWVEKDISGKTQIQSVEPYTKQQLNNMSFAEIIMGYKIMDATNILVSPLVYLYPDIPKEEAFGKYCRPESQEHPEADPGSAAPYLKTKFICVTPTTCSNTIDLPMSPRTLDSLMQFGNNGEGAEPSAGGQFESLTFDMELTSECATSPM
Nuclear factor erythroid 2-related factor 2 (Homo sapiens), sequence (Q16236 whole entry, looked up): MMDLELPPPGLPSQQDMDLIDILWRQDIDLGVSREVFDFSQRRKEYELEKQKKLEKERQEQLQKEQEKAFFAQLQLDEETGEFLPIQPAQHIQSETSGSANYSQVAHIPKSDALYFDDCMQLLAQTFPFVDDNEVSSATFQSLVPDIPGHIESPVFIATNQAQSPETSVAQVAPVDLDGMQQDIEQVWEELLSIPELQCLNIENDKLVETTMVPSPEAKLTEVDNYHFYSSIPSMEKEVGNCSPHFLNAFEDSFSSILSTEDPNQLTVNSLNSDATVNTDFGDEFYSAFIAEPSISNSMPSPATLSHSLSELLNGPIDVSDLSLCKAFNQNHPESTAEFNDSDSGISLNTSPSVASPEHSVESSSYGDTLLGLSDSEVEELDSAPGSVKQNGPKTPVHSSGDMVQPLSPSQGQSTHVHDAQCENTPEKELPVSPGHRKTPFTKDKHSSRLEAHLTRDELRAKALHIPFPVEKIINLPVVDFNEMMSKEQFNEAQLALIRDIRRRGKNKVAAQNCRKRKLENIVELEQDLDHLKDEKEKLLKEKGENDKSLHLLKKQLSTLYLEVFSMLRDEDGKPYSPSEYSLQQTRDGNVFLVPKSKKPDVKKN

As to `Cc1cc2c(cc1C(F)(F)F)N(C(=O)Nc1ccc(Oc3cccnc3C)nc1)CC2`, the outcome in [1], in [2], in [3], in assay [4], in assay [5] and in assay [6] was inactive. The compound was called inactive in [7] and in assay [8]. Besides, the half-maximal activity concentration (AC50) in the assay with TIMP1, TIMP1 (gene 7076) is 83 µM (active); in assay [9], 73.6 µM (active).

Take `CN(C[C@@H](CC[N+]12CCC(C3CCCCC3)(CC1)CC2)c1ccc(Cl)c(Cl)c1)C(=O)c1cc(C(F)(F)F)cc(C(F)(F)F)c1`: the compound was called inactive in assay [1], in [2], in [4] and in assay [9]. The AC50 is 68.8 µM (active) in [3]; 33.9 µM (active) in assay [5]; 68 µM (active) in assay [6]; 50 µM (active) in [7]; 12.3 µM (active) in [8]; 68.7 µM (active) in the assay with TIMP1, TIMP1 (gene 7076).

On to `CC/C(=C(/CC)c1ccc(O)cc1)c1ccc(O)cc1`, for which the outcome was “inactive” in assay [1]; “inactive” in assay [5]; “inactive” in the assay with TIMP1, TIMP1 (gene 7076). Besides, the half-maximal activity concentration (AC50) in [2] was 89.9 µM (active); in assay [3] it was 50 µM (active); in assay [4], 90.8 µM (active); in assay [7], 81.3 µM (active); in assay [8], 90.8 µM (active); in assay [9] it was 93.8 µM (active).

Turning to `CCCCCCCCCCCC[N+](C)(C)C`, the compound was classed as inactive in [1], in assay [3], in [4] and in assay [9]. Besides, the AC50 is 76.9 µM (active) in [2]; 88.1 µM (active) in [5]; 77 µM (active) in assay [7]; 50 µM (active) in assay [8]; 83.4 µM (active) in the assay with TIMP1, TIMP1 (gene 7076).

In the case of `O=c1ccc2ccccc2o1`, the compound was called inactive in [1], in assay [2], in assay [3], in assay [4], in [5] and in assay [7]. Further, the outcome is “inactive” in [8]; “inactive” with TIMP1, TIMP1 (gene 7076); “inactive” in assay [9].

`Oc1ccc2ccccc2c1`: the outcome in assay [1], in [2], in assay [3], in assay [4], in [5] and in assay [7] was inactive. Also, the outcome was “inactive” in assay [8]; “inactive” in the assay with TIMP1, TIMP1 (gene 7076); “inactive” in assay [9].

For `CCCCCCCCOc1ccc(C(=O)c2ccccc2)c(O)c1`, the compound was called inactive in assay [1], in assay [2], in assay [3], in [4], in assay [5] and in assay [7]. The outcome in assay [8] was “inactive”; with TIMP1, TIMP1 (gene 7076), “inactive”; in assay [9] it was “inactive”.

Regarding `COc1ccc2cc(S(=O)(=O)N[C@H](CC(=O)N[C@H](Cc3ccc(CN4[C@H](C)CCC[C@@H]4C)cc3)C(=O)N(C)C(C)C)c3ccc4c(c3)OCO4)ccc2c1`, in assay [1], the call was inactive. Besides, the half-maximal activity concentration (AC50) in assay [2] was 21.8 µM (active); in assay [3], 22 µM (active); in [4], 12.4 µM (active); in [5], 26.3 µM (active); in assay [7], 25.3 µM (active); in [8], 12.8 µM (active). The AC50 in the assay with TIMP1, TIMP1 (gene 7076) is 30.8 µM (active); in assay [9], 21.2 µM (active).

For the compound `CC(C)(C)c1csc(-c2cc3cc(OCc4ccccc4CC(=O)O)ccc3o2)n1`, the AC50 in assay [1] was 93.4 µM (active); in assay [3], 84.8 µM (active); in [4], 91 µM (active); in assay [5] it was 50 µM (active); in assay [7], 85.4 µM (active); in assay [8], 81.9 µM (active). For the same compound, the AC50 in the assay with TIMP1, TIMP1 (gene 7076) is 78.4 µM (active); in assay [9], 83.2 µM (active). Besides, the compound was called inactive in [2].

`CCCCCCCCCCCO`: the outcome in [1], in assay [2], in assay [3], in assay [4], in assay [5] and in assay [7] was inactive. For the same compound, the outcome in assay [8] was “inactive”; in the assay with TIMP1, TIMP1 (gene 7076) it was “inactive”; in [9], “inactive”.
